Assay outcomes from PubChem BioAssay.
aSyn 5UTR act: Activators via SNCA 5'UTR binding, MLPCN. alpha-synuclein 5'UTR reporter, activators screen. activity score, % (tested at 7.5 µM), hits read low. 7.1% of 300,000 active. AID 1814, 2009; in the data active means activity score below about -60%
Numbers without * were called inactive. The list is a sample of the results.

SMILES	aSyn 5UTR act
Cc1ccccc1NC(=O)CSc1nnc(-c2ccccn2)o1	-77.1*
Cc1ccc(NC(=S)c2ccccc2)cc1	-151.5*
Cc1cc(NC(=O)CCSc2ccccc2)ccc1Br	-61.6*
Cc1ccc(N(O)C(=O)NCCCCNC(=O)N(O)c2ccc(C)cc2)cc1	-97.2*
O=c1c2ccccc2c(C=Nc2ccc(O)cc2)c(O)n1Cc1ccccc1	-110.7*
Cc1onc(-c2ccccc2)c1C(=O)NC(=S)NNC(=O)c1ccc(O)cc1O	64.1
CCc1cc(C(c2ccc(OC)c(OC)c2)N2CCOCC2)c(NC(=O)c2ccccc2)s1 (stereo not drawn)	-62.0*
Cc1c(C)c2ccc(OCC(=O)c3ccccc3)cc2oc1=O	-80.4*
Cc1cc(C2=NNC(=NC3CC3)SC2)c(C)n1-c1ccccc1	95.2
O=C(OCc1ccc(C(=O)c2ccccc2)cc1)c1cccc(-c2nnc(-c3ccccc3)o2)c1	-79.8*
COc1cc2sc(NC(=O)c3ccco3)nc2cc1Cl	-189.0*
Cc1ccn2cc(C34CC5CC(CC(C5)C3)C4)nc2c1	-83.2*
CC1CCc2c(sc(NC(=O)C3CCCO3)c2C#N)C1 (stereo not drawn)	-114.4*
C/C(=N\N=C\c1ccc(N(C)C)cc1)c1cccc([N+](=O)[O-])c1	-68.2*
O=C(c1ccccc1)c1cc(-c2ccccc2)on1	-107.9*
CC(C)(C)c1ccc(C(=O)O/N=C(\N)c2ccccn2)cc1	94.0
Cc1ccc(C)c(OCc2cc(C(=O)N3CCN(C(=O)c4ccco4)CC3)no2)c1	-113.1*
S=C(Nc1ccccc1)Nc1cccc(Cl)c1Cl	-67.1*
O=C(Nc1ccc(N2CCCCC2)cc1)C(Cl)c1ccccc1 (stereo not drawn)	-235.9*
Cn1ccsc1=NC(=O)c1ccc(OC(F)(F)F)cc1	-77.4*
c1ccc(CSc2nnc(-c3c[nH]c4ccccc34)o2)cc1	-151.5*
COc1ccc2c(c1)O/C(=C\c1sccc1C)C2=O	-197.8*
Cc1cccc(CSc2nnc(-c3ccco3)o2)c1	-64.2*
N#CC(c1ccc(Cl)cc1)c1ccc2c(C(F)(F)F)cc(C(F)(F)F)nc2n1 (stereo not drawn)	111.6
COc1ccccc1C1N=C(c2ccccc2C)NO1 (stereo not drawn)	-120.4*
SMILES	aSyn 5UTR act
Cc1cc(N2CCN(C(=O)c3ccco3)CC2)n2ncc(-c3ccccc3)c2n1	-78.5*
COc1ccc2c(c1)C(=O)c1ccccc1CO2	-242.4*
O=C(NCc1ccccc1)C(=O)NCC1COc2ccccc2O1 (stereo not drawn)	-145.1*
COc1cccc(C(=O)CSc2nccn2C)c1	-84.1*
Cc1ccc(N=Cc2nc(-c3ccco3)oc2O)cc1	-68.9*
Cc1ccc(C(=O)Nc2c3c(nn2C(C)(C)C)CS(=O)(=O)C3)cc1[N+](=O)[O-]	-79.3*
COc1cccc(-c2cc(C(=O)N3C(C)CCCC3C)no2)c1 (stereo not drawn)	-147.5*
COc1cccc(C(=O)NCCSc2ccc(F)cc2)c1	-156.9*
N#CC1=C(N)Oc2cc(N)ccc2C1c1cc(Br)cs1 (stereo not drawn)	-75.3*
FC(F)(F)c1cc(Oc2ccccc2Cl)nc(-c2ccccn2)n1	64.2
Cc1ccc(NC(=O)c2ccc(OC(=S)N3CCOCC3)cc2)cc1	-74.9*
O=C(N/N=C/c1cc2c3c(c1O)CCCN3CCC2)c1ccccc1O	104.3
COc1ccc(-c2nnc(SCc3ccccn3)n2C)cc1	-66.8*
O=C1C(Cl)=C(NCCN2CCCCC2)C(=O)c2ccccc21	54.0
O=C(CSc1nnc(SCc2ccc(Cl)cc2)s1)N/N=C/c1c(Cl)cccc1Cl	-68.8*
Cc1ccc(NC2=CC(=O)C(=O)c3ccccc32)cc1	102.9
Cc1ccnc(Nc2nc(-c3ccc(O)cc3O)cs2)c1	-136.3*
Cc1cc(C)nc(SC/C=C/c2ccccc2)n1	-89.0*
O=C(NCc1ccncc1)C(=O)Nc1nc2ccccc2s1	-71.6*
Cc1ccc(Nc2nc3c(c(=O)[nH]2)CCCC3)cc1	-142.7*
Cc1ccc(C(=O)Sc2cccccc2=O)cc1	-108.9*
Cc1ccc(OCc2ccc(C(=O)Nc3nccs3)o2)cc1	-88.3*
CCc1ccc(NC(=O)c2noc3c2CCCCC3)cc1	-182.4*
CN(C)c1ccc(/C=C2\CCC/C(=C\c3ccccc3)C2=O)cc1	-81.1*
CCc1nc2oc3cc(OC)ccc3c(=O)c2c(=O)n1-c1ccccc1	-124.4*
SMILES	aSyn 5UTR act
CC[n+]1c(/C=C/c2ccc(OC)c(OC)c2)ccc2ccccc21	-117.2*
O=C(Nc1cccc(Cl)c1)c1cnn2cccnc12	-202.0*
CCN1CCN(CCCNC(=O)c2ccc(/C=C3/Oc4ccccc4N(Cc4cccc(C)c4)C3=O)cc2)CC1	101.4
Cc1cc(C(=O)COC(=O)c2ccc(Cl)c(S(N)(=O)=O)c2)c(C)n1C1CC1	-142.8*
Clc1ccc(-c2cn3c(n2)CCC3)cc1	-192.2*
S=C1NC2=C(CCCC2=C2SCCS2)C(c2ccccc2)N1 (stereo not drawn)	-324.3*
Cc1cc(C)nc(SCc2csc(-c3ccccc3)n2)n1	-90.8*
CCNc1nc(C)c2cc(Br)c(=O)n(CC)c2n1	76.5
COc1ccc(NC(=O)c2cc3ccccc3cc2O)cc1	-118.6*
COc1cc(Cl)ccc1OCc1cc(C(=O)NCc2cc(C(C)C)no2)no1	-147.1*
CCCn1c(=O)c(C(=O)N/N=C/c2ccccc2F)c(O)c2ccccc21	-94.9*
CCCC(=O)c1ccc(N2CCC(C)CC2)c(F)c1	-82.9*
CC1CN(Cc2csc(-c3ccc(Cl)cc3)n2)CC(C)O1 (stereo not drawn)	-105.4*
COc1ccc(C(=O)NCCn2cc(SCC(=O)Nc3nnc(C)s3)c3ccccc32)cc1	-69.4*
O=C(Nc1cnc2ccccc2c1)N1CCCCC1	-73.7*
COc1ccc(NC(=S)NNC(=O)c2cccs2)cc1	-80.6*
O=C(c1ccco1)N1CCN(c2ncnc3c(-c4ccccc4)nsc23)CC1	-105.8*
CC(C)CC(=O)Nc1ccc2oc(-c3ccncc3)nc2c1	-74.2*
CCCN1CCN(CCCNC(=O)c2ccc3nc(N4CCC(C)CC4)sc3c2)CC1	-168.6*
O=C(Nc1ccc(Cl)cc1)c1ccc2nsnc2c1	-202.3*
O=C(NCc1ccco1)c1ccc(COc2cc(Cl)ccc2Cl)cc1	-94.9*
CCCCCCCCCCCCCCCCn1cc[n+](C)c1	140.7
Cc1cc(C(=O)CSc2nnc(-c3cccnc3)n2-c2ccccc2)c(C)n1CC1CCCO1 (stereo not drawn)	-77.7*
COC(=O)c1ccc(COc2ccc(CNCc3ccc(Cl)cc3)cc2)cc1	-92.1*
COc1ccc(-c2coc3cc(OC4OC(CO)C(O)C(O)C4O)ccc3c2=O)cc1 (stereo not drawn)	-123.9*
SMILES	aSyn 5UTR act
O=C(/C(=C/c1ccc(Cl)cc1)c1nc2ccccc2[nH]1)c1ccccc1	-217.2*
Cc1ccc(CNC(=O)Nc2cccs2)cc1	-115.4*
COc1ccc(-n2ncc3c(NCC4CCCO4)ncnc32)cc1 (stereo not drawn)	-140.3*
Oc1c(N=NC(=S)Nc2ccccc2F)c2ccccc2n1Cc1ccccc1F	86.8
Cc1ccc2nc(NC(=O)c3ccc4c(c3)OCO4)sc2c1	-129.6*
COc1ccc(C(=O)N2CCc3ccc(NC(=O)c4ccccn4)cc3C2)cc1F	-101.2*
O=C(Nc1ccc(O)cc1)c1ccc(NC(=O)c2cccs2)cc1	-69.6*
O=C(Nc1cnc2ccccc2c1)N1CCOCC1	-109.1*
N/C(=N\OC(=O)c1ccccc1)c1ccncc1	-121.6*
COCCCNc1nc(N)c([N+](=O)[O-])c(NC2CCCCC2)n1	90.1
